Reference: PubChem BioAssay (NCI)
The panel holds about 79,000 compounds, 15% with a hit somewhere; the sample as a whole holds those more often. The source made the active and inactive calls. No stated cut-off is given here; in the data, active means growth inhibition above about 70%; inactive means the rest.

Test: NCI Yeast Anticancer Drug Screen. Data for the mec2-1 strain (AID 157)
Conditions: S. cerevisiae mec2-1 strain, hits give high values
Protocol: Growth inhibition of yeast strains with defined genetic alterations is measured as a screen for potential anti-cancer activity. Selected strains with alterations in DNA damage repair or cell cycle control were exposed to compounds and growth inhibition was measured relative to vehicle treated controls. The strain used in this assay is mec2-1

[1] = at 5.0 µM (retest, dose inferred, filed as 0.5)
[2] = at 50.0 µM (retest, dose inferred, filed as 5.0)

SMILES	growth inhibition [1]	growth inhibition [2]	growth inhibition (at 50.0 µM)
COc1ccc2nc3cccc([N+](=O)[O-])c3c(NCCN(C)C)c2c1	95% (active)	98% (active)	88.5% (active)
COc1ccccc1C(=O)N(Cc1ccccc1)c1ccc(Cl)c(C(=O)OC(C)C)c1	-7% (inactive)	14% (inactive)	1.25% (inactive)
CC(O)(c1ccccc1)c1ccccc1S(=O)(=O)Nc1ccccc1 (configuration not stated)	6% (inactive)	91% (active)	98.8% (active)
CCOC(=O)C(C=O)(C=O)c1ccccc1	4% (inactive)	19% (inactive)	8.5% (inactive)
CCOC(CC)C(O)(c1ccc(N(C)C)cc1)c1ccc(N(C)C)cc1 (configuration not stated)	-1% (inactive)	69% (inactive)	98.2% (active)
CC(NC(=O)OC(C)(C)C)C(=O)NC(Cc1ccccc1)C(=O)NCC(=O)Oc1c(Cl)c(Cl)c(Cl)c(Cl)c1Cl (configuration not stated)	27% (inactive)	45% (inactive)	71.5% (active)
CCCC(=O)OCC1CC2C=CC1C2 (configuration not stated)	0% (inactive)	2% (inactive)	-7.65% (inactive)
COC(O)C12OC3CO[Si](C(C)C)(C(C)C)O[Si](C(C)C)(C(C)C)OC3C1Oc1nc(=O)ccn12 (configuration not stated)	13% (inactive)	99% (active)	91.7% (active)
CCOC(=O)/C(=C\N1C(=O)/C(=C\C(C)=C\c2ccccc2)SC1=S)C(=O)c1ccccc1	-10% (inactive)	22% (inactive)	58% (inactive)
C=CCCCN1C(=O)C2C3c4ccccc4C(C=O)(c4ccccc43)C2C1=O (configuration not stated)	8% (inactive)	20% (inactive)	30.7% (inactive)
CC(C)c1ccc2c(c1)CCC1C(C)(CNC(=O)S)CCCC21C.[Zn+2] (configuration not stated)	8% (inactive)	30% (inactive)	46.8% (inactive)
Cc1cccc(N2C(c3ccccc3)c3ccc(C)cc3NS2=O)c1 (configuration not stated)	2% (inactive)	-2% (inactive)	98.8% (active)
Cc1cc(C)c(O)c(C(C)(C)C)c1	1% (inactive)	1% (inactive)	59.7% (inactive)
C(=N\N=C\c1ccc2c(c1)OCO2)/c1ccc2c(c1)OCO2	3% (inactive)	2% (inactive)	-4.3% (inactive)
